Activity calls are given as the source filed them.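 The calls were made as follows, unless noted: active = compound whose remaining NAD level is above about 45 nM (limit read from the data); inactive = the rest.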
tested on: not listed separately; assay: drug combination growth inhibition, ovarian cancer – cell-based, oncology-focused library, rucaparib conditional, profiling panel (AID 1508598;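 active = normalized viability below 100% at a tested concentration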); settings: patient-derived ovarian cancer cells, CellTiter-Glo viability, 144 h; at 1.25 µM; OCI-P5x cells; without rucaparib; active compounds read low

| Structure (SMILES) | viability |
| --- | --- |
| O=c1[nH]cc(F)c(=O)[nH]1 | 102% (inactive) |
| CCCCCCNC(=O)n1cc(F)c(=O)[nH]c1=O | 104% (inactive) |
| Cc1ccc(-c2cc(C(F)(F)F)nn2-c2ccc(S(N)(=O)=O)cc2)cc1 | 105% (inactive) |
| CN(CCOc1ccc(CC2SC(=O)NC2=O)cc1)c1ccccn1 (stereo not drawn) | 115% (inactive) |

same assay, conditions: patient-derived ovarian cancer cells, CellTiter-Glo viability, 144 h; at 5 µM; OCI-C5x cells; with rucaparib 10 µM; active compounds read low; 100% = cells with rucaparib alone

| Structure (SMILES) | viability |
| --- | --- |
| O=c1[nH]cc(F)c(=O)[nH]1 | 236% (inactive) |
| CCCCCCNC(=O)n1cc(F)c(=O)[nH]c1=O | 223% (inactive) |
| Cc1ccc(-c2cc(C(F)(F)F)nn2-c2ccc(S(N)(=O)=O)cc2)cc1 | 122% (inactive) |
| CN(CCOc1ccc(CC2SC(=O)NC2=O)cc1)c1ccccn1 (stereo not drawn) | 106% (inactive) |

same assay, conditions: patient-derived ovarian cancer cells, CellTiter-Glo viability, 144 h; at 5 µM; OCI-C5x cells; without rucaparib; active compounds read low

| Structure (SMILES) | viability |
| --- | --- |
| O=c1[nH]cc(F)c(=O)[nH]1 | 146% (inactive) |
| CCCCCCNC(=O)n1cc(F)c(=O)[nH]c1=O | 172% (inactive) |
| Cc1ccc(-c2cc(C(F)(F)F)nn2-c2ccc(S(N)(=O)=O)cc2)cc1 | 131% (inactive) |
| CN(CCOc1ccc(CC2SC(=O)NC2=O)cc1)c1ccccn1 (stereo not drawn) | 133% (inactive) |

same assay, conditions: patient-derived ovarian cancer cells, CellTiter-Glo viability, 144 h; at 5 µM; OCI-P5x cells; with rucaparib 20 µM; active compounds read low; 100% = cells with rucaparib alone

| Structure (SMILES) | viability |
| --- | --- |
| O=c1[nH]cc(F)c(=O)[nH]1 | 82.4% (active) |
| CCCCCCNC(=O)n1cc(F)c(=O)[nH]c1=O | 76.9% (active) |
| Cc1ccc(-c2cc(C(F)(F)F)nn2-c2ccc(S(N)(=O)=O)cc2)cc1 | 109% (inactive) |
| CN(CCOc1ccc(CC2SC(=O)NC2=O)cc1)c1ccccn1 (stereo not drawn) | 103% (inactive) |

same assay, conditions: patient-derived ovarian cancer cells, CellTiter-Glo viability, 144 h; at 5 µM; OCI-P5x cells; without rucaparib; active compounds read low

| Structure (SMILES) | viability |
| --- | --- |
| O=c1[nH]cc(F)c(=O)[nH]1 | 73.4% (active) |
| CCCCCCNC(=O)n1cc(F)c(=O)[nH]c1=O | 77.9% (active) |
| Cc1ccc(-c2cc(C(F)(F)F)nn2-c2ccc(S(N)(=O)=O)cc2)cc1 | 105% (inactive) |
| CN(CCOc1ccc(CC2SC(=O)NC2=O)cc1)c1ccccn1 (stereo not drawn) | 116% (inactive) |

target: NAD(+) hydrolase SARM1 (Homo sapiens) (UniProt Q6SZW1); assay: blocking NAD cleavage by SARM1 SAM-TIR – cell lysate, NAD-Glo luminescence (AID 1508614); settings: SAM-TIR HEK293T lysate NADase, at 1 µM, active compounds read high;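 also: higher remaining NAD means stronger inhibition of SARM1 NADase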
Sequence (Q6SZW1 whole entry, looked up): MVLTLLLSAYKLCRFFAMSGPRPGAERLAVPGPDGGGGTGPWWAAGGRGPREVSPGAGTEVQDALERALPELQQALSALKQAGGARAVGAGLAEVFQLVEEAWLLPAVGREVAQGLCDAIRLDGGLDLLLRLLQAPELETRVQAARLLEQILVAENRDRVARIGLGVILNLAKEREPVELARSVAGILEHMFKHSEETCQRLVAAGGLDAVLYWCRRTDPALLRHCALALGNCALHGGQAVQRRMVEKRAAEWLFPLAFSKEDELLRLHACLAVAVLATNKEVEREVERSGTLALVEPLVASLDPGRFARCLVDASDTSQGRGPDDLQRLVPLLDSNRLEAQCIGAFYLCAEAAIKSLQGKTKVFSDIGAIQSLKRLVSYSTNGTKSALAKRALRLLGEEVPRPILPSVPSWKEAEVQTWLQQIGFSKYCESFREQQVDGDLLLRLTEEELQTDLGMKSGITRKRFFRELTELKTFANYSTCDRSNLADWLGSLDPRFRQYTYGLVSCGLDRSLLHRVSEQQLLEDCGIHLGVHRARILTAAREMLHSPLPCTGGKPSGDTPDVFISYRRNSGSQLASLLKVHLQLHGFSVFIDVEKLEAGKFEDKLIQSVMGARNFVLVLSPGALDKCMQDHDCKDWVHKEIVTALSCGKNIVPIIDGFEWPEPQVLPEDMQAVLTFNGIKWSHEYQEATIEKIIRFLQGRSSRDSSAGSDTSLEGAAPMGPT

| Structure (SMILES) | remaining NAD |
| --- | --- |
| O=c1[nH]cc(F)c(=O)[nH]1 | 10 nM (inactive) |
| CCc1nc(N)nc(N)c1-c1ccc(Cl)cc1 | 10 nM (inactive) |
| CCc1cccc2c3c([nH]c12)C(CC)(CC(=O)O)OCC3 (stereo not drawn) | 10 nM (inactive) |
| Nc1ncn([C@@H]2O[C@H](CO)[C@@H](O)[C@H]2O)c(=O)n1 | 10 nM (inactive) |
| Cc1ccccc1C(OCCN(C)C)c1ccccc1 (stereo not drawn) | 10 nM (inactive) |
| Cc1ccc(C)c(OCCCC(C)(C)C(=O)O)c1 | 10 nM (inactive) |
| NC(=O)c1cnccn1 | 10 nM (inactive) |
| CCCCCCNC(=O)n1cc(F)c(=O)[nH]c1=O | 10 nM (inactive) |
| COC1=CC(=O)C[C@@H](C)[C@]12Oc1c(Cl)c(OC)cc(OC)c1C2=O | 10 nM (inactive) |
| Cc1ncc([N+](=O)[O-])n1CC(C)O (stereo not drawn) | 10 nM (inactive) |
| N[C@@H](C(=O)N[C@@H]1C(=O)N2C(C(=O)O)=C(Cl)CS[C@H]12)c1ccccc1 | 10 nM (inactive) |
| CO[C@@]1(NC(=O)Cc2cccs2)C(=O)N2C(C(=O)O)=C(COC(N)=O)CS[C@@H]21 | 10 nM (inactive) |
| OCCN1CCN(CCCN2c3ccccc3Sc3ccc(C(F)(F)F)cc32)CC1 | 10 nM (inactive) |
| CN(C)CCOC(c1ccc(Cl)cc1)c1ccccn1 (stereo not drawn) | 10 nM (inactive) |
| Cc1onc(-c2c(Cl)cccc2Cl)c1C(=O)N[C@@H]1C(=O)N2[C@@H]1SC(C)(C)[C@@H]2C(=O)O | 10 nM (inactive) |
| COc1cc2nc(N(C)CCCNC(=O)C3CCCO3)nc(N)c2cc1OC (stereo not drawn) | 10 nM (inactive) |
| NS(=O)(=O)c1cc(C2(O)NC(=O)c3ccccc32)ccc1Cl (stereo not drawn) | 10 nM (inactive) |
| CN(C)CCc1c[nH]c2ccc(C[C@H]3COC(=O)N3)cc12 | 10 nM (inactive) |
| Cc1ccc(-c2cc(C(F)(F)F)nn2-c2ccc(S(N)(=O)=O)cc2)cc1 | 10 nM (inactive) |
| O=S(=O)(O)CCS | 10 nM (inactive) |
| C/C=C/C(=O)N(CC)c1ccccc1C | 10 nM (inactive) |
| COc1ccc(OC)c(C(O)CNC(=O)CN)c1 (stereo not drawn) | 10 nM (inactive) |
| Cn1cnc([N+](=O)[O-])c1Sc1ncnc2nc[nH]c12 | 10 nM (inactive) |
| c1ccc2[nH]c(-c3cscn3)nc2c1 | 10 nM (inactive) |
| CCCNCC(O)COc1ccccc1C(=O)CCc1ccccc1 (stereo not drawn) | 10 nM (inactive) |
| NC(=O)N1c2ccccc2CC(=O)c2ccccc21 | 10 nM (inactive) |
| Cc1cn([C@H]2C[C@H](N=[N+]=[N-])[C@@H](CO)O2)c(=O)[nH]c1=O | 10 nM (inactive) |
| CN(CCOc1ccc(CC2SC(=O)NC2=O)cc1)c1ccccn1 (stereo not drawn) | 10 nM (inactive) |

Source: PubChem BioAssay
